In PubChem BioAssay AID493011 (Sanford-Burnham Center for Chemical Genomics, 2011):
Hit rate of the full screen: of about 330,000 compounds, about 1,400 (0.42%) were called active. Many of the other results were omitted from the sample, so actives are more common in it than they were. Unmarked numbers belong to inactive results.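 How the source made its calls: active means at least 40% inhibition at 20 µM here, with at most 30% in a related deaminase screen; inactive means the rest.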

Molecular target: DNA dC->dU-editing enzyme APOBEC-3A (Homo sapiens) (UniProt P31941)
Assay: blockers of A3A cytidine deamination on DNA – biochemical, FAM/TAMRA oligo cleavage fluorescence, selectivity assay for APOBEC3G inhibitor project, primary screen (AID 493011);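 further: plate controls were A3A with DMSO for no effect and wells lacking A3A enzyme for full effect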
Settings: recombinant A3A, FAM/TAMRA ssDNA deamination fluorescence; at 20 µM; stronger effect = higher value

DNA dC->dU-editing enzyme APOBEC-3A (Homo sapiens), sequence (P31941 whole entry, looked up): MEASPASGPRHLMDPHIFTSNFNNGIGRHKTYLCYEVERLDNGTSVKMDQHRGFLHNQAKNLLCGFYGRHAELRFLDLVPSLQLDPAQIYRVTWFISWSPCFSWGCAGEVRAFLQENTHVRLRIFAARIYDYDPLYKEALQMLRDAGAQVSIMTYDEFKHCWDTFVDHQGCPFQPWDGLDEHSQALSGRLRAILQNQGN

Row | SMILES | inhibition
1 | Cc1cc2c(=O)n(CC(=O)NCC(=O)Nc3ccc(C(C)C)cc3)cnc2s1 | -11.2%
2 | CC(C)(C)C1CCC(C(=O)Nc2cccnc2)CC1 (stereo not drawn) | -2.44%
3 | N#Cc1ccsc1NC(=O)CN1CCCCC1 | -2.27%
4 | COc1ccc(C(=O)NC2(C(F)(F)F)NC(=O)N(CCCc3ccccc3)C2=O)c(OC)c1OC (stereo not drawn) | 1.49%
5 | CCC(=O)c1ccc(OCC(O)CN2CC(C)OC(C)C2)cc1 (stereo not drawn) | 0.408%
6 | C=CC1=C(C(=O)O)N2C(=O)[C@@H](NC(=O)/C(=N/OCC(=O)O)c3csc(N)n3)[C@H]2SC1 | 57.5% (active)
7 | Cc1ccc(S(=O)(=O)N2CCCCC2)cc1C(=O)N(C)CC(=O)Nc1cccc(F)c1 | 4.08%
8 | COc1ccc(C(=O)OCC(=O)NC(=O)CCSc2ccccc2)cc1 | 0.284%
9 | CC(C)(C)C(=O)CSc1ccc(S(=O)(=O)N2CCCC2)cn1 | -1.15%
10 | CCc1ccc(NC2Nc3cc(C)nn3S2)cc1 (stereo not drawn) | -0.183%
11 | CCCc1cc(=O)[nH]c(SCc2ccc(C#N)cc2)n1 | -3.79%
12 | Cc1cc(=O)[nH]c(SCc2cccc(F)c2)n1 | -0.614%
13 | COc1cccc(NC(=O)CCNS(=O)(=O)c2ccc3c(c2)oc(=O)n3C)c1 | -2.44%
14 | CC(C)c1ccc(C(=O)NCCCc2ccccc2)cc1 | -3.9%
15 | COc1cc(NC(=S)N2CCCC(C)C2)c(OC)cc1Cl (stereo not drawn) | -2.12%
16 | COc1ccccc1NC(=O)Nc1nnc(Cc2ccc(F)cc2)s1 | 0.132%
17 | Cc1ccccc1NC(=O)CN1C(=O)N/C(=C\c2cccn2-c2cccc(C(=O)O)c2)C1=O | 93.1%
18 | Cc1ccc(N/N=C2\COC(C)(C)CC2=O)cc1 | -3.88%
19 | COc1cccc(NC(=O)CN(C)C(=O)/C=C/c2cc(OC)ccc2OC)c1 | -6.53%
20 | O=C(c1ccc(CS(=O)(=O)c2ccccc2)o1)N1CCN(c2ccccc2)CC1 | 40% (active)

Row | SMILES | inhibition
21 | CC(=O)NNc1cc(=O)c2c(=O)n(C)c(=O)n(C)c2[nH]1 | 2.94%
22 | C[n+]1ccc(C(=O)NCc2ccccc2)cc1 | 77.2% (active)
23 | CC(=O)c1ccc(N2CCN(C(=O)c3ccc4nc[nH]c4c3)CC2)cc1 | -2.31%
24 | COc1ccccc1C(CNC(=O)c1cccc(S(=O)(=O)Nc2ccc(F)cc2)c1)N(C)C (stereo not drawn) | -4.98%
25 | CN1CCN(S(=O)(=O)c2cccc(C(=O)Nc3sccc3C#N)c2)CC1 | 0.346%
26 | Cc1nn2c(c1-c1ccccc1)N=C(c1ccco1)CC2c1ccccc1 (stereo not drawn) | 0.496%
27 | CC1(C)CC(=O)C(N=Nc2ccc(S(=O)(=O)N3CCCCCC3)cc2)=C(O)C1 | -0.085%
28 | Cc1cc(C(=O)N/N=C/c2ccccn2)c2ccccc2n1 | -3.08%
29 | COc1ccc(CCNC(=O)COC(=O)/C=C/c2cccs2)cc1OC | 48.9% (active)
30 | C[N+](C)(CCCCCC[N+](C)(C)CCCN1C(=O)c2cccc3cccc(c23)C1=O)CCCN1C(=O)c2cccc3cccc(c23)C1=O | 46% (active)
31 | Nc1nnc(SCC(=O)Nc2ccc3nc(SCC(=O)Nc4ccccc4)sc3c2)s1 | -1.31%
32 | CCOc1cc(C)c(S(=O)(=O)NCc2ccccn2)cc1C | -6.13%
33 | COc1cc(C(CCN2CCN(c3ccccc3)CC2)c2c(OC)cc(OC)c3ccc(=O)oc23)cc(OC)c1OC (stereo not drawn) | -5.74%
34 | COc1ccc(C2c3ccc(O)cc3Oc3ncn(CCCO)c(=N)c32)cc1OC (stereo not drawn) | 1.57%
35 | COc1ccc(Cc2nnc(NC(=O)c3ccc(OC)cc3OC)s2)cc1 | 52.7% (active)
36 | CC(CC(=O)C1C(C)C=CCC1(C)C)NNC(N)=O (stereo not drawn) | 0.901%
37 | COc1ccccc1-c1noc(CSc2nc(C)cc(=O)[nH]2)n1 | 53.2% (active)
38 | Cc1c(C)c2ccc(OCC(=O)N3CCN(c4cccc(Cl)c4)CC3)cc2oc1=O | 2.08%
39 | Cc1ccc(NC(=O)CSCC(=O)Nc2sccc2C#N)cc1 | -0.813%
40 | COc1ccccc1CNC(=O)c1ccc(CS(=O)(=O)c2ccccc2)o1 | 3.87%

Row | SMILES | inhibition
41 | CC(C)CNC(=O)CC(c1ccccc1)c1c(O)ccc2ccccc12 (stereo not drawn) | -1.51%
42 | CCN(CC(=O)N1CCCC1)S(=O)(=O)c1ccc(F)cc1 | -1.08%
43 | C/C(Cn1nnc2ccccc21)=N\OC(=O)c1cc(F)c(F)cc1Cl | -2.44%
44 | CC1(C)Oc2ccc3ccc(=O)oc3c2/C(=N/O)C1=O | -5.21%
45 | CSc1nnc(SCc2nc3sc(C(=O)O)c(C)c3c(=O)[nH]2)s1 | 65.8% (active)
46 | COc1cc(C(=O)NCC2(c3ccccc3)CCCC2)ccc1OC(C)C | 5.08%
47 | Cc1ccc(NC(=O)COc2coc(CN3CCc4ccccc4C3)cc2=O)cc1Cl | -2.19%
48 | O=S(=O)(Nc1ccccc1N1CCOCC1)c1ccc(Cl)s1 | 2.47%
49 | CCCN1C2=C(C(=O)CCC2)C(c2ccc(O)c(Br)c2)C2=C1CCCC2=O | 68.9% (active)
50 | CCCn1nnnc1NCc1ccc(OC)cc1 | -5.24%
51 | CCOc1ccc(C2C3=C(CCCC3=O)N(CC(=O)O)C3=C2C(=O)CCC3)cc1 | 5.98%
52 | O=C1C2C3C=CC(C4CC34)C2C(=O)N1/N=C/c1ccc(-c2ccccc2[N+](=O)[O-])o1 (stereo not drawn) | -4.49%
53 | CCN(CC)CCNCC(=O)Nc1ccc(Oc2ccccc2)cc1 | -4.52%
54 | C/C(=C\c1ccco1)CN1CCC(N2CCC(C(=O)N3CCOCC3)CC2)CC1 | -1.12%
55 | CCN1C(=O)N[C@@H](c2ccccc2)C(C(=O)OC)=C1C | 4.12%
56 | CC(=O)c1c(C)n(-c2ccc(N(C)C)cc2)c2ccc(OCC(N)=O)cc12 | -1.38%
57 | CCOC(=O)c1ccccc1NC(=O)CSc1nc2ccccc2c(=O)[nH]1 | 1.48%
58 | N#Cc1ccsc1NC(=O)CN1CCN(S(=O)(=O)c2cc(Cl)ccc2Cl)CC1 | 40.6% (active)
